Source: PMC5540273 (PLoS ONE, 2017)
“And” between values parts separate entries of the source, which are not always exact repeats. Equal entries are not always repeated. Where two headings read alike, the source gives them in different places.

Columns and labels:
PAK4 = details: concentration: 1 μM, replicates: in singlicate, n = 1
PAK6 = details: concentration: 1 μM, replicates: in singlicate, n = 1
PAK7 = details: concentration: 1 μM, replicates: in singlicate, n = 1
PCTK1 = tested on: T1, PCTK1; details: concentration: 1 μM, replicates: in singlicate, n = 1
T1 construct: gene CDK16

PCTK2 = tested on: T2, PCTK2; details: concentration: 1 μM, replicates: in singlicate, n = 1
T2 construct: gene CDK17

PCTK3 = tested on: T3, PCTK3; details: concentration: 1 μM, replicates: in singlicate; n = 1
T3 construct: gene CDK18

PDGFRA = details: concentration: 1 μM, replicates: in singlicate, n = 1
PDGFRB = details: concentration: 1 μM, replicates: in singlicate, n = 1
PDPK1 = details: concentration: 1 μM, replicates: in singlicate, n = 1
PFTAIRE2 = details: concentration: 1 μM, replicates: in singlicate; n = 1
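Note: KINOMEscan kinase panel screen.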

Structure (SMILES)	%Inh (PAK4)	%Inh (PAK6)	%Inh (PAK7)	%Inh (PCTK1)	%Inh (PCTK2)	%Inh (PCTK3)	%Inh (PDGFRA)	%Inh (PDGFRB)	%Inh (PDPK1)	%Inh (PFTAIRE2)	%Inh (PAK4; 1 µM)	%Inh (PAK6; 1 µM)	%Inh (PAK7; 1 µM)	%Inh (PCTK1; 1 µM)	%Inh (PCTK2; 1 µM)	%Inh (PDGFRA; 1 µM)	%Inh (PDGFRB; 1 µM)	%Inh (PDPK1; 1 µM)
NCC(NC(=O)c1cc(-c2cn[nH]c2)c(-c2ccnc3[nH]ccc23)s1)c1ccccc1.O=C(O)C(F)(F)F.O=C(O)C(F)(F)F (stereo not drawn) [GSK1325775]	50%	74%	74%	15%	9%	0%	26%	61%	0%	17%	–	–	–	–	–	–	–	–
Cc1cccc(-c2nc(-c3ccc(S(C)(=O)=O)cc3)sc2-c2ccncc2)c1	10%	18%	0%	0%	0%	0%	10%	0%	26%	10%	–	–	–	–	–	–	–	–
O=C(NCCNc1ccnc(Nc2ccc(F)cc2)n1)Nc1ccccc1F [GSK1379880]	0%	0%	0%	0%	16%	14%	0%	70%	7%	21%	–	–	–	–	–	–	–	–
CN1c2ccc(NCc3ccc(F)cc3)cc2-c2c(cnn2C)S1(=O)=O	0%	0%	0%	0%	0%	0%	0%	0%	0%	0%	–	–	–	–	–	–	–	–
NCCNS(=O)(=O)c1ccc(-c2ccnc3[nH]ccc23)cc1 [GSK977617]	–	–	–	–	–	0%	–	–	–	25%	82% and 75%	73% and 61%	90.8% and 77%	1% and 2%	7% and 0%	11% and 10%	80% and 65%	11% and 0%
O=C(NCCCN1CCOCC1)c1cccc(Nc2nccc(Nc3ccc(Oc4ccccc4)cc3)n2)c1 [GW663929]	9%	7%	12%	0%	22%	12%	46%	99.6%	9%	18%	–	–	–	–	–	–	–	–
O=C(c1ccc(-c2cc(-c3c[nH]nc3-c3ccccn3)ccn2)cc1)N1CCOCC1 [GW812171]	6%	0%	0%	0%	0%	0%	0%	0%	0%	0%	–	–	–	–	–	–	–	–
Cc1nnc(-c2ccc3occ(-c4ccc(C(C)O)cc4)c3c2)o1 (stereo not drawn)	10%	11%	1%	18%	11%	1%	0%	8%	0%	0%	–	–	–	–	–	–	–	–
Cn1cc(-c2ccc3c(c2)CCN3C(=O)Cc2ccccc2Cl)c2c(N)ncnc21 [GSK2608885]	0%	13%	23%	7%	0%	0%	78%	99.9%	23%	14%	–	–	–	–	–	–	–	–
CSc1ccc(-c2cc3ncnc(SCC(=O)O)c3s2)cc1	0%	0%	8%	0%	0%	6%	15%	50%	10%	12%	–	–	–	–	–	–	–	–
CN(C1=C(c2ccccc2)C(=O)NC1=O)c1ccccc1 [SB-334860]	5%	0%	18%	5%	8%	11%	0%	19%	5%	27%	–	–	–	–	–	–	–	–
COc1ccc(COc2cc(-n3cnc4ccccc43)sc2C(N)=O)cc1 [GSK1024304]	0%	0%	5%	0%	0%	11%	0%	31%	3%	17%	–	–	–	–	–	–	–	–
Cl.Oc1cccc(Nc2ccnc3cc(-c4ccncc4)ccc23)c1 [GW494601]	0%	0%	14%	0%	0%	18%	98.5%	99.5%	0%	2%	–	–	–	–	–	–	–	–
Cc1cccc(Cn2ccn3c(=O)cc(N4CCOCC4)nc23)c1 [GSK2297542]	25%	53%	22%	6%	16%	19%	0%	40%	11%	27%	–	–	–	–	–	–	–	–
Fc1ccc(-c2ncn(CCCN3CCOCC3)c2-c2ccccn2)cc1 [SB-211742]	0%	8%	0%	0%	2%	0%	0%	0%	0%	20%	–	–	–	–	–	–	–	–
Fc1ccc(-c2ncn(CCCN3CCOCC3)c2-c2cccnc2)cc1 [SB-211743]	7%	0%	0%	0%	0%	0%	0%	0%	1%	0%	–	–	–	–	–	–	–	–
Cc1nnc(-c2ccc(C)c(-c3ccc(C(=O)Nc4ccc(NS(C)(=O)=O)cc4)cc3)c2)o1 [GW702865]	0%	0%	6%	0%	7%	12%	9%	36%	0%	3%	–	–	–	–	–	–	–	–

Structure (SMILES)	%Inh (PAK4)	%Inh (PAK6)	%Inh (PAK7)	%Inh (PCTK1)	%Inh (PCTK2)	%Inh (PCTK3)	%Inh (PDGFRA)	%Inh (PDGFRB)	%Inh (PDPK1)	%Inh (PFTAIRE2)	%Inh (PAK4; 1 µM)	%Inh (PAK6; 1 µM)	%Inh (PAK7; 1 µM)	%Inh (PCTK1; 1 µM)	%Inh (PCTK2; 1 µM)	%Inh (PDGFRA; 1 µM)	%Inh (PDGFRB; 1 µM)	%Inh (PDPK1; 1 µM)
O=C(Nc1n[nH]c2cc(-c3cccc(F)c3)ccc12)C1CC1 [SB-735464]	0%	0%	0%	5%	6%	0%	42%	67%	0%	26%	–	–	–	–	–	–	–	–
Cc1ccc(C(=O)NCC(N)=O)cc1-n1c(C)cc(OCc2ccc(F)cc2F)c(Br)c1=O	13%	12%	5%	0%	2%	22%	0%	9%	15%	10%	–	–	–	–	–	–	–	–
COc1cc2c(cc1OCCN1CCN(C)CC1)ncc1c3ccc(C#N)cc3[nH]c21	7%	18%	4%	0%	12%	4%	97.7%	94.7%	0%	58%	–	–	–	–	–	–	–	–
Cl.Nc1ncnc2occ(-c3ccc(NC(=O)Nc4cc(C(F)(F)F)ccc4F)cc3)c12 [SB-707548]	9%	6%	26%	11%	80%	67%	99.8%	100%	33%	68%	–	–	–	–	–	–	–	–
Nc1nc(-c2ccc3c(N)n[nH]c3c2)cc(N2CCCC2)n1 [GSK2227430]	0%	0%	5%	0%	0%	0%	0%	18%	67%	6%	–	–	–	–	–	–	–	–
Fc1ccc(-c2nn3c(OCC(F)(F)F)cccc3c2-c2ccncc2)cc1 [GW514784]	0%	0%	16%	0%	15%	0%	0%	21%	0%	7%	–	–	–	–	–	–	–	–
Cc1ccc(NC(=O)c2ccnc(N3CCN(C)CC3)c2)cc1-c1ccc(C(=O)NCC2CC2)cc1 [GW775604]	0%	0%	0%	0%	0%	0%	0%	93.4%	0%	1%	–	–	–	–	–	–	–	–
N#Cc1ccc(-c2cc(-c3c[nH]nc3-c3ccccn3)ccn2)cc1 [GW693028]	0%	0%	11%	0%	0%	33%	0%	7%	0%	0%	–	–	–	–	–	–	–	–
COCCNC(=O)c1ccc(-c2cc(C(=O)NC3CC3)cc(F)c2C)cc1 [GW868318]	20%	18%	24%	8%	0%	20%	32%	51%	8%	0%	–	–	–	–	–	–	–	–
c1ccc(-c2n[nH]cc2-c2ccnc3ccccc23)nc1 [GW271431]	0%	11%	8%	0%	0%	20%	0%	20%	0%	36%	–	–	–	–	–	–	–	–
Cc1c(Cn2c(C)nn3c(=O)cc(N4CCOC(C)C4)nc23)cccc1C(F)(F)F (stereo not drawn) [GSK2344444]	0%	0%	0%	6%	0%	8%	0%	18%	8%	16%	–	–	–	–	–	–	–	–
O=C1NC(=O)C(N2CCc3ccccc32)=C1c1cccc(Cl)c1 [SB-408010]	13%	13%	6%	0%	0%	16%	9%	5%	0%	0%	–	–	–	–	–	–	–	–
[2H]C([2H])(c1cccc(C(F)(F)F)c1C)n1ccn2c(=O)nc(N3CCOCC3)cc12 [GSK2336394]	0%	0%	0%	4%	0%	11%	0%	15%	0%	0%	–	–	–	–	–	–	–	–
COc1ccc(Nc2nccc(N3CCC(NC(=O)Nc4cccc(C(C)=O)c4)C3)n2)cc1 (stereo not drawn) [GSK1379731]	0%	13%	0%	9%	0%	18%	0%	38%	7%	9%	–	–	–	–	–	–	–	–
COc1cc(Nc2nccc(N3CCC(NC(=O)c4cccc(NC(C)=O)c4)C3)n2)cc(OC)c1OC (stereo not drawn) [GSK1379754]	0%	0%	0%	4%	0%	20%	0%	54%	30%	18%	–	–	–	–	–	–	–	–
CN1c2ccc(CNc3ccc(F)cc3)cc2-c2c(cnn2C)S1(=O)=O	0%	0%	0%	0%	0%	0%	0%	0%	12%	0%	–	–	–	–	–	–	–	–
